Screening results as filed in PubChem.
Hsp70 act – Hsp70 transcriptional activation, primary screen. HeLa Hsp70 promoter luciferase reporter, luminescence; scaled: vehicle 0, proteasome-inhibitor control 100%. activation, % at 10 µM. actives 0.04% (n = 200,000);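 active = activation above the mean across all tested compounds plus 3 SD, cutoff set per campaign, cut at about 5.5% in these data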;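 note: 100% = MG132 at 30 µM as the positive control and 0% = DMSO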
STAT1 activator – activators of IFN-gamma induced STAT1 signaling | NIH 3T3 STAT1-luciferase reporter, luminescence; 100% = IFN-gamma alone, no compound | actives 2.6% (n = 200,000) | activation (% of control), % at 5.5 µM;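 active = activation above the screen-wide mean activation plus 3 SD, cut at about 130% in these data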;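 note: raw ratio to IFN-gamma control signal so 100% means no change and 0% no light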
APP 5UTR inh – APP translation inhibition | SH-SY5Y APP 5'UTR-luciferase reporter, luminescence | inhibition, % at 2 µM | actives 0.82% (n = 190,000);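 active = inhibition above a set limit, derived from the sample mean plus 3 SD, cut at about 45% in these data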
APP 5'UTR act – APP 5'UTR luciferase reporter activation. SH-SY5Y APP 5'UTR luciferase reporter, luminescence; zero percent = DMSO vehicle wells. activation, % at 2 µM. actives 1% (n = 190,000);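 active = activation above a set limit, based on mean plus 3 SD of controls, cut at about 140% in these data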
Wee1 degr inh – human Wee1 degradation inhibition, primary screen. P30291. HeLa Luc-Wee1K328M stability, luciferase luminescence; 100% = proteasome inhibitor MG132 effect. reporter increase, % at 5 µM. actives 1.2% (n = 220,000). AID 1321;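 active = activation above the mean of all tested compounds plus 3 SD, set per screening run, cut at about 8.8% in these data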;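 note: cells exposed to compound for 20 h before luminescence read; 0% = DMSO alone and 100% = MG132 at 30 µM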
Target sequence (P30291 whole entry K328M): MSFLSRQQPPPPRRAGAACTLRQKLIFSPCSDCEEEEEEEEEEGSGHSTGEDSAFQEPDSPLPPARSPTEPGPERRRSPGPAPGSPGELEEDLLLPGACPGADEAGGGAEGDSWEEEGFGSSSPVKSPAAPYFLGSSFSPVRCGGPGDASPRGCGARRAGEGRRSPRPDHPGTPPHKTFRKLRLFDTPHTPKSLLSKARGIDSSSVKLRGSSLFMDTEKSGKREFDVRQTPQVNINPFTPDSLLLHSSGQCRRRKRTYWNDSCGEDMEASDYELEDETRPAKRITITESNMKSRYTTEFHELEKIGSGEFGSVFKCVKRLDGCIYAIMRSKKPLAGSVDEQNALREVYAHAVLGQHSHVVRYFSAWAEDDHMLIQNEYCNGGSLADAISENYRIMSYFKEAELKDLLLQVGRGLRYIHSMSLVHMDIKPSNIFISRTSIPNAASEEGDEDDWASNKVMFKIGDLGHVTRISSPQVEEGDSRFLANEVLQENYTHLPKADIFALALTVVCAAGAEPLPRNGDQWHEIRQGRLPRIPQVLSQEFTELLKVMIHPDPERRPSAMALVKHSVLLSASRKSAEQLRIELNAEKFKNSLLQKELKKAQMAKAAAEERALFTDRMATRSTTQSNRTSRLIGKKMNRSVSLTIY
NF-kB expr up – NF-kB expression increase, human neuronal cells. fold change at 12.5 µM. actives 1.6% (n = 190,000). NF-kB reporter expression; stronger effect = higher value; in the data active = fold change above about 3.3
Numbers without * were called inactive; / = not tested or not shown. Compounds with a hit are over-represented: about 4.8% of the library has one in this group of screens.

SMILES	Hsp70 act	STAT1 activator	APP 5UTR inh	APP 5'UTR act	Wee1 degr inh	NF-kB expr up
O=C(NC(=S)Nc1ccc2c(c1)C(=O)c1ccccc1C2=O)c1ccc(F)cc1	0	116	-89	89	3	3.3*
Oc1[nH]c2ccccc2c1N=Nc1ccccc1F	0	151*	-66	66	3	4.1*
Nc1nc(CSc2ccc(Cl)cc2)nc(N2CCCCC2)n1	0	102	-10	10	6	1.6
Cc1cccc(N2CCN(C(=S)Nc3ccc4nc(N5CCOCC5)cc(C)c4c3)CC2C)c1 (configuration not stated)	0	111	-1	1	0	0.81
O=c1cc(-c2cccs2)oc2ccc(Cl)cc12	0	147*	-36	36	-1	3.2
Cc1ccc(S(=O)(=O)N2CCOCC2)cc1NC(=O)COC(=O)c1ccc2c(c1)OCO2	0	97	-11	11	5	1.1
COc1cc(NC(=O)c2ccccc2)cc(OC)c1	0	113	-91	137*	0	3.4*
Cc1sc2ncnc(Sc3nnnn3-c3ccccc3)c2c1C	0	95	5	-5	-1	3.9*
Nc1nc(Cl)nc2c1ncn2[C@H]1C[C@H](O)[C@@H](CO)O1	0	84	76*	-76	-2	0.82
Cc1ccc2nc(NC(=O)c3ccccn3)sc2c1	0	19	22	-22	-4	1.2
Cc1ccc(Nc2nnc(SC3CCOC3=O)s2)cc1 (configuration not stated)	0	101	-17	17	0	2
CC(=O)Nc1nc(C)c(-c2csc(Nc3ccc(O)cc3)n2)s1	0	96	18	-18	3	1.8
Cc1cc(NC(=O)CSc2ccc(-c3ccccc3)nn2)no1	0	98	-8	8	-1	1.1
NC(=O)c1ccccc1N/C=C/C(=O)c1ccc(Cl)cc1	0	91	-148	148*	4	6.9*
Brc1c(-c2ccccc2)nc2n1Cc1ccccc1-2	/	/	/	/	1	/
O=C1c2ccc([N+](=O)[O-])cc2NC(c2ccco2)N1/N=C/c1ccco1 (configuration not stated)	/	/	/	/	-3	/
O=C(O)c1ccc(CSc2nnc(SCc3ccccc3)s2)cc1	0	94	5	-5	0	1.4
CCOC(=O)N1CCC(NC(=O)Cc2ccc(-n3c(=O)[nH]c4ccccc4c3=O)cc2)CC1	0	99	4	-5	-3	/
Cc1sc2ncnc(Sc3ccccc3C(=O)O)c2c1C	0	103	-15	15	2	0.88
Cc1ccc(NC(=O)C2=C(c3ccccc3)S(=O)(=O)CCS2(=O)=O)cc1	0	79	93*	-93	1	0.47
Cc1cc(NC2CCCCC2)n2c(n1)nc1ccccc12	0	103	-8	8	0	5.4*
Cc1ccc(C(=O)COC(=O)c2ccc(Br)o2)cc1C	0	113	-6	7	4	1.5
Cc1ccc(C)c(Oc2ncnc(N)c2[N+](=O)[O-])c1	0	102	11	-11	2	1.1
Cc1ccc(-c2cc(-c3cccs3)[nH]n2)c(O)c1	0	106	-119	119	2	8.1*
Brc1ccc(/C=N/Nc2ccccn2)cc1	0	138*	-58	58	1	3
SMILES	Hsp70 act	STAT1 activator	APP 5UTR inh	APP 5'UTR act	Wee1 degr inh	NF-kB expr up
COC(=O)c1ccc2nc(-c3ccc(S(C)(=O)=O)cc3)cn2c1	0	139*	-27	27	-3	2
Oc1ccccc1CNc1ccc2c(c1)OCCO2	0	92	-23	23	0	2.1
COc1cccc2cc(-c3ccccc3)c(=O)oc12	0	142*	-152	152*	3	4.7*
Clc1ccccc1Cn1nnc(-c2ccccc2)n1	0	141*	-49	49	0	2.3
CC(CCCC(C)(C)O)NC(=O)c1ccc(OC2CCN(C(=O)C3CC3)CC2)cc1 (configuration not stated)	0	98	-10	10	8.9*	1.1
CCOC(=O)Cn1nnnc1C(CC)N(Cc1ccccc1)Cc1cc2cc(C)ccc2[nH]c1=O (configuration not stated)	0	106	0	0	1	2.1
COC(=O)c1ccc(N=Nc2ccccc2)cc1	0	132*	-39	39	-1	3.3
Cc1ccc(C(=O)Nc2ccc3nc(C)sc3c2)s1	0	141*	-167	167*	2	6.6*
COc1cccc(NC(=O)c2ccc(CN3CCOCC3)cc2)c1	0	131*	-69	69	3	2
O=C(NCc1ccco1)c1cccs1	1	98	-24	24	8	1.3
O=C(Nc1ccc2nc3n(c(=O)c2c1)CCCCC3)c1ccccn1	0	145*	-134	134	0	3
O=c1cc(-c2ccc(F)cc2)oc2ccccc12	0	133*	-26	26	0	/
S=C(NCc1ccccc1)NCc1ccc2c(c1)OCO2	0	103	3	-3	8.9*	0.96
COc1ccc(C(=O)Oc2cc(/C=N/NC(N)=S)ccc2OC)cc1	0	104	16	-16	-2	1.2
Nc1c2c(nc3sc4c(c13)CCCCC4)CCCCC2	0	145*	-185	185*	4	4*
Cc1ccc(C)c(C(=O)COC(=O)c2cccc(N3C(=O)c4c(C)nc5ccccc5c4C3=O)c2)c1	0	110	-141	141*	9.0*	0.42
Cc1cc(C)nc(SCc2cn3ccccc3n2)n1	/	/	/	/	-1	/
Cc1c(C(=O)OC2CCCC2C)[nH]c2c1C(=O)CCC2 (configuration not stated)	0	110	-25	25	3	2
O=C(/C=C/c1ccco1)Nc1nc(-c2ccccc2)cs1	0	133*	-92	93	5	1.5
CCOc1ccccc1OCC(=O)Nc1ccc(N2CCCCC2)cc1	0	112	-11	11	-1	1.5
O=[N+]([O-])c1ccc2nc(-c3ccccc3)n(OCc3ccc(Cl)cc3)c2c1	0	120	-40	40	0	5.1*
COC(=O)CSC1=C(C#N)C(c2ccc(F)cc2)CC(=O)N1 (configuration not stated)	0	90	-28	28	-1	0.81
CC(=O)Nc1ccc(S(=O)(=O)N2CCCCC2C(=O)O)cc1 (configuration not stated)	0	99	5	-5	0	0.89
Clc1ccc(SCc2cn3ccccc3n2)cc1	0	133*	-95	95	0	3
CSc1nc2ccccc2c(=O)n1C1CCOC(C)(C)C1 (configuration not stated)	0	99	-4	4	-1	1.1
CCCCNC(=O)CSc1nc2ccccc2c(=O)n1C1CCCC1	0	99	-5	5	4	0.96
CCN1C(=O)/C(=C/C=C2/SCCN2C)SC1=S	0	152*	-106	106	0	4.7*
